Screening results from PubChem.
S2 tox: cell viability loss in ATXN counter-screen; S2 cells (HEK-293 line with an ATXN2-luciferase reporter) viability, CellTiter-Fluor protease fluorescence, 24 h; AID 651635; actives 0.49% (n = 400,000); Potency, µM (series often up to 56.7 µM), most hits filed as cytotoxic; further: nearly all actives have a fitted effect of over 40% in size
TGFb SMAD3 inh: TGF-b pathway inhibition. HepG2 CAGA-GFP TGF-b/SMAD3 reporter, GFP fluorescence, 18 h; TGF-beta stimulated, 500 pg/mL final. Potency, µM (highest dose often 46.1 µM), without a hit: at the highest dose activity, negative = inhibition, most hits filed as inhibitors. actives 1.2% (n = 410,000); further: on the % scale 0 is the no-effect control and ±100 the full control effect; nearly all actives have a fitted effect of over 65% in size
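Per well, imaged GFP fluorescence of HEPG2 CAGA-GFP cells gives the signal; cells get compound, then TGF-beta (500 pg/mL final), 18 h at 37 degrees C; %Activity versus -TGF-beta and +DMSO controls.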
TDP1 cell CPT: DT40-hTDP1 cell growth loss with CPT. chicken DT40 Tdp1-/-;hTDP1 cells + 20 nM CPT, ATP luminescence, 48 h. Potency, µM (top dose mostly 46.2 µM), for inactives: at the top dose activity change, negative = growth inhibition, hits mostly inhibitors. actives 12% (n = 420,000); further: on the % scale 0 is the no-effect control and ±100 the full control effect; nearly all actives have a fitted effect of over 55% in size
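Cell growth measured by CellTiter-Glo luminescence after a minimum 48 h, 37 C compound exposure with 20 nM CPT in Tdp1-knockout DT40 cells stably expressing hTDP1, seeded 400/well; qHTS titration format.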
ATXN2 expr inh: inhibitors of ATXN2 expression; HEK-293 ATXN2-luciferase reporter, luminescence, 24 h; actives 0.72% (n = 360,000); Potency, µM (doses to about 57 µM), without a hit: at the highest dose activity change, negative = inhibition, hits mostly inhibitors; further: on the % scale 0 is the no-effect control and ±100 the full control effect; nearly all actives have a fitted effect of over 55% in size
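ATXN2-luciferase reporter cells (luciferase flanked by upstream and downstream ATXN2 gene portions) were treated 24 h at 37 °C with compounds at up to 57 uM. SteadyGlo luminescence gave expression; GF-AFC fluorescence gave viability.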
HepG2 tox: HepG2 cytotoxicity, counter-screen for TGF-b inhibitors. HepG2 CAGA-GFP viability, ATP luminescence, 18 h. Potency, µM (titrated, usually from 46.1 µM), without a hit: at the highest dose activity change, negative = cytotoxicity, hits mostly cytotoxic. actives 0.76% (n = 410,000). AID 588856
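CellTiter-Glo luminescence gave cytotoxicity after 18 hours at 37 degrees C. The cells were HepG2 CAGA-GFP in 1% FBS DMEM, stimulated with 500 pg/mL TGF-beta after compound addition. %Activity was normalised to no-cell wells (complete cell-killing) and DMSO (no toxicity), and curves were fitted and classified.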
TDP1 cell noCPT: qHTS for Inhibitors of human tyrosyl-DNA phosphodiesterase 1 (TDP1): qHTS in cells in absence of CPT; actives 15% (n = 420,000); DT40 Tdp1-/- hTDP1 cells, no CPT, ATP luminescence, 48 h; AID 686978, 2013; Potency, µM (titrated, usually from 46.2 µM), for the others: top-dose activity change, negative = growth inhibition, usual class: inhibitors; further: on the % scale 0 is the no-effect control and ±100 the full control effect; nearly all actives have a fitted effect of over 55% in size
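No-CPT arm: Tdp1-/-;hTDP1 DT40 cells (400/well) plus compounds, incubated ≥48 hr at 37 °C. Readout CellTiter-Glo luminescence.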
* = called active by the depositor; i = inactive; ? = inconclusive; . = no result given; ! = repeats disagree. Rows were chosen to be rich in hits. Some 17% of all compounds tested hit in one or more screens of this group. The call rests on the fitted dose curve; in most records, active means well fitted curve in the direction sought with a large enough effect; inconclusive means small, poorly fitted or top-dose-only effect, or another doubt; inactive means no such curve, though single readings can be large; an effect the other way counts as inactive or inconclusive. Potency means the concentration at half of the fitted maximal effect.

SMILES | S2 tox | TGFb SMAD3 inh | TDP1 cell CPT | ATXN2 expr inh | HepG2 tox | TDP1 cell noCPT
CCOC(=O)c1ccc(NC(=O)c2cccn(Cc3ccccc3F)c2=O)cc1 | i | 0% | ? | -6% | -37% | 21µM*
N#CC(C#N)=C(C#N)c1ccc(Nc2ccccc2)cc1 | i | 2% | 10µM* | 5% | -3% | ?
COc1ccc(-n2c(=O)[nH]c3ccccc3c2=O)c(OC)c1 | i | 0% | -21% | 1% | -7% | -19%
O=c1[nH]c2cc(Cl)ccc2n1C1CCNCC1 | i | . | . | 1% | . | .
Cc1cccc(-n2c(=O)c3c(c4cc(C)ccc4n3C)n(CC(=O)Nc3ccc(C)c(C)c3)c2=O)c1 | i | -7% | -20% | 5% | 1% | ?
Cc1ccccc1-n1nc(C)c2c1NC(=O)CSC2c1ccc(N(C)C)cc1 (configuration not stated) | i | ? | ? | -1% | -4% | 18µM*
COc1ccc(N2CCN(c3ncnc4c3nc3n4CCCCC3)CC2)cc1 | i | ? | ? | -15% | -3% | ?
N#Cc1c(Br)n(C2OC(CO)C(O)C2O)c2ncnc(N)c12 (configuration not stated) | ? | ? | 1.5µM* | 2.5µM* | -13% | 1.2µM*
[Cl-].[Cl-].[Hg+2] | . | . | 0.75µM* | . | . | 0.34µM*
C=CCn1c(O)c(C(CC)=Nc2cccc(C(F)(F)F)c2)c(=O)[nH]c1=O | i | -1% | 17% | -5% | 14% | 10%
O=C1CC(N2CCC(n3c(=O)[nH]c4ccccc43)CC2)C(=O)N1c1ccc(F)cc1 (configuration not stated) | ? | 11% | -13% | -7% | -4% | -29%
Cn1cccc1/C=C1\C(=O)NC(=O)N(Cc2ccco2)C1=O | i | 3% | 9.2µM* | 9% | -5% | ?
CCOP(=S)(OCC)SCSc1ccc(Cl)cc1 | ? | . | -10% | . | . | -7%
CCOCCSc1nc2c(c(-c3cccs3)c1C#N)CC/C2=C/c1cccs1 | . | -23% | ? | 0% | -4% | ?
O=C(Oc1ccccc1)N1CCC2(CC1)CCN(C(c1ccccc1)c1ccccc1)CC2 | . | . | -3% | . | . | -10%
C=CCNC(=O)c1c(N)n(CCN2CCOCC2)c2nc3ccccc3nc12 | i | -25% | -9% | 3% | -29% | -23%
CC(C)CCOP(=O)(c1ccc(N(C)C)cc1)C(O)c1ccc(C(C)C)cc1 (configuration not stated) | ? | ? | ? | . | -113% | 21µM*
COc1ccc(-n2c(=S)[nH]c3c(sc(=S)n3-c3ccccc3)c2=O)c(OC)c1 | i | -9% | 21µM* | -21% | -3% | 16µM*
COC(=O)C1=C(c2ccc(OC(F)(F)F)cc2)C[C@@H]2CC[C@H]1N2C(=O)N1CCCCC1 | ? | ? | 2.6µM* | 0% | -30% | 2.1µM*
CCn1cc2nc(SCc3c(F)cccc3Cl)n(CCc3ccccc3)c(=O)c2n1 | i | ? | 15µM* | -34% | -26% | 23µM*
CC1(C)c2[nH]c3ccccc3c2C[C@@H]2C(=O)N(Cc3ccccc3F)C(=O)N21 | i | ? | . | -29% | -16% | .
